A selection: hits, their analogues and other compounds. The true share with any hit is near 4.5%.
CSC inhib – cancer stem cell viability inhibitors, primary screen, luminescence; cancer stem cell-like cells viability; inhibition, % at 7.5 µM; 300,000 tested, 1.1% active; in the data active = inhibition above about 75%; tested in HMLE shEcad cells
Jurkat NFkB inh – inhibitors of induced NF-kB luciferase reporter, primary screen, TCR NF-kB activation inhibitor project, cell-based, luminescence, uHTS | Jurkat, PMA/ionomycin-induced NF-kB luciferase reporter | 330,000 tested, 0.53% active | inhibition, % at 4 µM; in the data active = inhibition above about 50%
Mdm2-MdmX inh – inhibitors of human Mdm2-MdmX association, primary screen, cell-based, luminescence, split luciferase, SaOS-2, uHTS; 330,000 tested, 3% active; Protein Mdm4 (Homo sapiens) + E3 ubiquitin-protein ligase Mdm2 (Homo sapiens), …; inhibition, % at 8 µM; SaOS-2 split-luciferase Mdm2/MdmX complementation;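 active = inhibition of at least 50% at 8 µM in the primary screen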
Beta apoptosis – inhibitors of cytokine-induced beta cell apoptosis, primary screen, luminescence; INS-1E cytokine-induced death, ATP luminescence, 48 h; percent of positive-control rescue, neutral wells zero; 300,000 tested, 0.8% active; protection from apoptosis, % (no concentration beside the values);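 active = Every replicate reaches about 75%, or at least half do and their mean reaches it too, limit read from the data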;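 note: higher means more ATP so stronger rescue from cytokine killing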
697 NFkB inh – inhibitors of PMA/ionomycin-induced NF-kB reporter, 697 cells, primary screen, B-cell NF-kB inhibitor project, cell-based, luminescence, uHTS. 330,000 tested, 0.33% active. 697 B-cell NF-kB luciferase reporter, 16 h. inhibition, % at 4 µM. AID 435022, 2010; in the data active = inhibition above about 35%
Gli-Sufu antag – Gli-Sufu pathway antagonists, primary screen, luciferase luminescence, Sufu-KO-LIGHT cells, uHTS; Sufu-KO-LIGHT fibroblasts, Gli luciferase reporter luminescence; inhibition, % at 5 µM; 340,000 tested, 0.74% active;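 active = inhibition above about 55%, limit read from the data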
697 NFkB conf – PMA/ionomycin-induced NF-kB reporter inhibitors, 697 retest, confirmation, B-cell NF-kB inhibitor project, cell-based, luminescence, single concentration | shares compounds with 697 NFkB inh | 2,000 tested, 35% active | AID 449746, 2010 | inhibition, % at 4 µM | 697 B-cell NF-kB luciferase, 16 h; in the data active = inhibition mostly above about 28%, no sharp cut-off; inactive = mostly below about 22%
Large screens that a line does not name were inactive (follow-up assays come after a bar, where shown).

CCC(=O)N/N=C/c1ccc(OS(=O)(=O)c2ccccc2)cc1	none
Cc1ccn(CCC(=O)N2CCCC(CCC(=O)N3CCN(c4ccccn4)CC3)C2)n1 (centres undefined)	none
COc1ccc(-c2noc(N3CCC(C(=O)Nc4ccc(OC)cc4OC)CC3)n2)cc1	none
CC(=O)Nc1sc(NC(=O)c2ccc(C)cc2)nc1-c1cccs1	697 NFkB inh 36 | 697 NFkB conf inactive
CSc1ccc(-c2nc(CSCC(=O)NC3CC3)c(C)o2)cc1	697 NFkB inh 89.6, Gli-Sufu antag 70.3 | 697 NFkB conf 48.9
Cc1ccc(NC(=O)COC(=O)Cn2ccc(=O)[nH]c2=O)cc1C	none
COCCNC(=O)c1noc2c1CCc1cc(OC)ccc1-2	none (no result: CSC inhib)
COc1ccc(COC(=O)Oc2ccc(CNC(C)=O)cc2OC)c([N+](=O)[O-])c1	none
COc1ccc(-c2noc(N3CCC(C(=O)Nc4ccc(F)cc4F)CC3)n2)cc1	697 NFkB inh 36.0 | 697 NFkB conf 34.6
COC(=O)c1sc(NC(=S)NNC(=O)c2c(Br)c(C)nn2C)c(C(=O)OC)c1C	none
O=c1c(=NNc2ccccc2Cl)c(=O)c2ccccc12	none (no result: CSC inhib, Jurkat NFkB inh, Mdm2-MdmX inh, Beta apoptosis, 697 NFkB inh)
N#Cc1c(NCCCO)nc(-c2ccccc2)c2c1CCCC2	none
Cc1cc(=O)oc2cc(NC(=O)Cc3ccccc3[N+](=O)[O-])ccc12	none
NC(=O)c1ccc(NC(=O)COC(=O)c2c[nH]c3ccccc23)cc1	none (no result: CSC inhib, Beta apoptosis)
O=C(O)CNC(=O)/C(=C\c1cccc([N+](=O)[O-])c1)NC(=O)c1ccco1	none
Cc1ccccc1C(=O)N1CCC(C(=O)NN2C(=O)NC3(CCC(C)CC3)C2=O)CC1 (centres undefined)	none
Cc1c(C#N)c(=O)c(-[n+]2ccccc2)c([S-])n1-c1ccc(Cl)cc1	none
COc1ccc(-c2noc(CCCC(=O)O)n2)cc1	697 NFkB inh 74 | 697 NFkB conf 58
O=C(Nc1cccc(C(F)(F)F)c1)c1cc(-c2ccco2)on1	none
CC1=CC(C)(C)Nc2ccc(OC(=O)C(Cc3ccccc3)N3C(=O)c4ccccc4C3=O)cc21 (centres undefined)	697 NFkB inh 65.9 | 697 NFkB conf 49.5
COC(=O)[C@H](C)NC(=O)Nc1cccc(C(F)(F)F)c1	697 NFkB inh 36 (no result: CSC inhib) | 697 NFkB conf inactive
Brc1ccccc1-n1nnc(-c2cnc3ccccc3c2)n1	none | 697 NFkB conf inactive
CCCCCN(C(=O)CCC(=O)OCc1cccc(Br)c1)c1c(N)n(CCCC)c(=O)[nH]c1=O	697 NFkB inh 35 | 697 NFkB conf inactive
CC(=O)N1CCc2cc(S(=O)(=O)NCC(=O)NCc3ccc(F)cc3)ccc21	none
Cc1ccccc1Cn1c(=O)n(CCCC(=O)NCc2ccco2)c(=O)c2sccc21	none
Cc1cc(C(=O)N/N=C/c2sc(N3CCOCC3)nc2-c2ccccc2)c(C)o1	697 NFkB inh 40.4 | 697 NFkB conf inactive
COc1cccc(Cn2nnc(C(=O)Nc3cc(Cl)ccc3OC)c2N)c1	CSC inhib 79, 697 NFkB inh 41 | 697 NFkB conf 38
O=C(CCN1C(=O)/C(=C/c2ccccc2Cl)SC1=S)Nc1ccccn1	none
CC1CCC(C(C)C)C(OC(=O)C[n+]2cc(-c3ccc(Cl)cc3)n3c2CCC3)C1 (centres undefined)	none
COCCNC(=O)c1c(N)n(-c2cccc(C)c2)c2nc3ccccc3nc12	697 NFkB inh 35 | 697 NFkB conf inactive
COc1ccccc1/C=C1\SC(=S)N(CCC(=O)Nc2cccc(O)c2)C1=O	697 NFkB inh 35 (no result: Beta apoptosis) | 697 NFkB conf 31
CCOc1cc(CNc2ccc3c(c2)OCCO3)cc(Br)c1OCC(N)=O	none
COc1cccc(CNC(=O)C2CCCN(C(=O)c3ccc(Cl)cc3)C2)c1 (centres undefined)	none (no result: CSC inhib, Beta apoptosis)
COC(=O)c1ccc(C2c3[nH]c4ccccc4c3C[C@H]3C(=O)N(C)CC(=O)N23)cc1 (some centres undefined)	none
O=C(Nc1ccccc1O)c1ccc(NC(=O)C2CC2)cc1	none | 697 NFkB conf inactive
CC1CN(C(=O)Nc2ccc(F)cc2F)CC(C)O1 (centres undefined)	none
Oc1ccc(Cl)cc1-c1cc(-c2ccccc2Cl)[nH]n1	none
Cc1ccc(C(=O)c2cccc(N)c2)cc1C	697 NFkB inh 36.6 | 697 NFkB conf inactive
O=C(/C=C/c1ccccc1Br)c1ccc2c(c1)OCO2	none
COC(=O)COc1cccc2c(=O)n(CC(=O)N3CCCCC3)ccc12	697 NFkB inh 43 | 697 NFkB conf inactive
O=C(NCCC1=CCCCC1)c1ccc(=O)oc1	none
COc1ccc(-c2nc(CSCC(=O)NCc3ccco3)c(C)o2)cc1	697 NFkB inh 37.8 | 697 NFkB conf 43.2
O=C(O)C1CCc2nc(NCc3ccccc3)nc(NCc3ccccc3)c2C1 (centres undefined)	none (no result: CSC inhib, Jurkat NFkB inh, Mdm2-MdmX inh, Beta apoptosis, 697 NFkB inh)
COc1ccccc1/C=C1\SC(=S)N(CCC(=O)Nc2cc(C)on2)C1=O	697 NFkB inh 51 | 697 NFkB conf 38
CC(C)c1ccc(NC(=O)CSc2n[nH]c(=O)n2-c2cccnc2)cc1	none
CC(C(=O)O/N=C(\N)c1ccccn1)c1ccc([N+](=O)[O-])cc1 (centres undefined)	none
CCc1ccc(Oc2ncnc(N)c2[N+](=O)[O-])cc1	none
CC(=O)Nc1ccc2nc(C3CC3)n(Cc3ccc(Cl)cc3)c(=O)c2c1	none
O=C(O)COc1ccccc1C(Nc1cccnc1)c1cc(Cl)c2cccnc2c1O (centres undefined)	none (no result: CSC inhib, Beta apoptosis)
COc1ccc(NC(=O)c2nnn(Cc3cccc(F)c3)c2N)c(OC)c1	697 NFkB inh 35 | 697 NFkB conf 39
C[C@H](NC(=O)c1ccco1)C(=O)N1CCN(c2ccc(C(F)(F)F)cn2)CC1	none
C=CCOc1ccc(NC(=O)C(=O)NCCCn2ccnc2)cc1	697 NFkB inh 46 | 697 NFkB conf 34
COc1ccc(Cc2nc(-c3ccc(NC(=O)c4cccnc4)cc3)no2)cc1	Beta apoptosis 107, 697 NFkB inh 51 | 697 NFkB conf 33
CCc1ccc(-c2nc(CSCC(=O)NC3CC3)c(C)o2)cc1	697 NFkB inh 96.9, Gli-Sufu antag 79.6 | 697 NFkB conf 92.8
COc1ccccc1/C=C1\SC(=S)N(CCC(=O)Nc2nnc(C)s2)C1=O	697 NFkB inh 51 (no result: CSC inhib) | 697 NFkB conf 29
CCN(CC)S(=O)(=O)c1ccc(N2CCN(CCOc3ccc(OC)cc3)CC2)nc1	none
CSC1CCCCC1(O)CSc1nc2c(cc1C#N)CCCC2 (centres undefined)	697 NFkB inh 39.8 | 697 NFkB conf 47.5
NNC(=O)COc1ccc(-c2nccc(-c3ccc(F)cc3)n2)cc1	697 NFkB inh 60 | 697 NFkB conf 50
O=C(N/N=C/c1sc(N2CCOCC2)nc1-c1ccccc1)c1ccccc1O	none
Cc1csc(NC(=O)CCc2c(C)nc3cc(-c4ccc(Cl)cc4)nn3c2C)n1	697 NFkB inh 42.5 | 697 NFkB conf 42.5
